Where “and” joins values, the source holds several entries; their conditions need not be identical. Equal values may be shown once. Inconclusive results are not listed. Calls of active or inactive are those of the source. Calls follow the shape of the dose curve; as a rule, active = well fitted inhibition curve with a large enough effect; inconclusive = small, poorly fitted or top-dose-only effect; inactive = flat fitted curve, though single readings scatter.
How the values were obtained:
[1] = system: HACAT; assay: qHTS assay to identify novel small-molecules to repurpose for Merkel cell carcinoma treatment (AID 1296009); conditions: MCC and control cell lines, CellTiter-Glo viability, 72 h; at 44.8 µM (top of the series) unless noted
Method in brief: (§1)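 qHTS format: cells treated with library compounds in DMSO across 8 (NPC) or 11 (MIPE) concentrations. Readout after 72 hr at 37 degree celsius was CellTiter-Glo luminescence.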

[2] = system: MCC-13; assay: as above; conditions: MCC and control cell lines, CellTiter-Glo viability, 72 h; series mostly up to 46 µM
Method in brief: as §1

[3] = system: MCC-26; assay: as above; conditions: MCC and control cell lines, CellTiter-Glo viability, 72 h; series mostly up to 46 µM
Method in brief: as §1

[4] = system: KB-3-1; assay: Cytotoxic Profiling of Annotated Libraries Using Quantitative High-Throughput Screening (AID 1296008); conditions: Five cell lines viability, CellTiter-Glo ATP luminescence, 48-72 h; max response: active compounds read low; also: % is scaled to controls: 0 for no effect and ±100 for the full control effect
Method in brief: (§2)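 Compounds were pin-transferred onto cells and incubated 48 or 72 hr at 37 degree Celsius, 95% humidity. CellTiter-Glo was added, plates sat 10 min at room temperature, then ATP-coupled luminescence was imaged as the viability read-out.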

[5] = system: P93_24; assay: qHTS profiling for inhibitors of Plasmodium falciparum proliferation (AID 504749); also: potency is read from the fitted curve at half-maximal effect; conditions: P. falciparum in erythrocytes, SYBR Green DNA, 72 h; series mostly up to 28.7 µM
Method in brief: (§3)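 Parasite proliferation within erythrocytes, 72 h exposure. Endpoint: SYBR Green I fluorescence after overnight lysis at room temperature. Controls: 0.29 uM artemisinin, DMSO.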

[6] = system: TAB109; assay: as above; conditions: P. falciparum in erythrocytes, SYBR Green DNA, 72 h; series mostly up to 28.7 µM
Method in brief: as §3

[7] = system: TAB165; assay: as above; conditions: P. falciparum in erythrocytes, SYBR Green DNA, 72 h; series mostly up to 28.7 µM
Method in brief: as §3

[8] = system: W2; assay: as above; conditions: P. falciparum in erythrocytes, SYBR Green DNA, 72 h; series mostly up to 28.7 µM
Method in brief: as §3

[9] = system: HaCat; assay: Cytotoxic Profiling of Annotated Libraries Using Quantitative High-Throughput Screening (AID 1296008); conditions: Five cell lines viability, CellTiter-Glo ATP luminescence, 48-72 h; max response: active compounds read low; also: % is scaled to controls: 0 for no effect and ±100 for the full control effect
Method in brief: as §2

[10] = system: NIH3T3; assay: as above; conditions: Five cell lines viability, CellTiter-Glo ATP luminescence, 48-72 h; max response: active compounds read low
Method in brief: as §2

[11] = system: P94_40; assay: qHTS profiling for inhibitors of Plasmodium falciparum proliferation (AID 504749); also: potency is read from the fitted curve at half-maximal effect; conditions: P. falciparum in erythrocytes, SYBR Green DNA, 72 h; series mostly up to 28.7 µM
Method in brief: as §3

[12] = system: PAD; assay: as above; conditions: P. falciparum in erythrocytes, SYBR Green DNA, 72 h; series mostly up to 28.7 µM
Method in brief: as §3

[13] = system: PC15; assay: as above; conditions: P. falciparum in erythrocytes, SYBR Green DNA, 72 h; series mostly up to 28.7 µM
Method in brief: as §3

[14] = system: PC26; assay: as above; conditions: P. falciparum in erythrocytes, SYBR Green DNA, 72 h; series mostly up to 28.7 µM
Method in brief: as §3

[15] = system: PC49; assay: as above; conditions: P. falciparum in erythrocytes, SYBR Green DNA, 72 h; series mostly up to 28.7 µM
Method in brief: as §3

[16] = system: SC27B; assay: as above; conditions: P. falciparum in erythrocytes, SYBR Green DNA, 72 h; series mostly up to 28.7 µM
Method in brief: as §3

[17] = system: TAB113; assay: as above; conditions: P. falciparum in erythrocytes, SYBR Green DNA, 72 h; series mostly up to 28.7 µM
Method in brief: as §3
Also: nearly all actives have a fitted effect of over 60% in size.

CC1(C)S[C@@H]2[C@H](NC(=O)[C@H](N)c3ccccc3)C(=O)N2[C@H]1C(=O)O
inactive: outcome [1] | Potency [2] | Potency [3]

CC(C)Cc1ccc([C@H](C)C(=O)O)cc1
inactive: max response [4] -10.1%

C[N+](C)(C)CCOP(=O)(O)OP(=O)([O-])OC[C@H]1O[C@@H](n2ccc(N)nc2=O)[C@H](O)[C@@H]1O
inactive: max response [4] 10.6% and -5.11%

CC[C@H]1OC(=O)[C@H](C)C(=O)[C@H](C)[C@@H](O[C@@H]2O[C@H](C)C[C@H](N(C)C)[C@H]2O)[C@](C)(OC)C[C@@H](C)C(=O)[C@H](C)[C@H]2N(CCCCn3cnc(-c4cccnc4)c3)C(=O)O[C@]12C
inactive: max response [4] 6.09% and 49.1%

COC(=O)C1=C(C)NC(C)=C(C(=O)OCC(C)C)C1c1ccccc1[N+](=O)[O-] (configuration not stated)
inactive: max response [9] 0.281% | max response [10] -5.79%
active: Potency [5] 10 µM | Potency [6] 8.91 µM | Potency [7] 10 µM | Potency [8] 6.01 µM

C=C(Nc1ccc(OCC)cc1)Nc1ccc(OCC)cc1
inactive: Potency [5] | Potency [11] | Potency [12] | Potency [13] | Potency [14] | Potency [15] | Potency [16] | Potency [6] | Potency [17] | Potency [7] | max response [4] -11.3% and -9.03%

CCCCC[C@H](O)/C=C/[C@@H]1[C@@H](C/C=C\CCCC(=O)O)[C@@H](O)C[C@H]1O
inactive: Potency [5] | Potency [11] | Potency [12] | Potency [13] | Potency [15] | Potency [16] | Potency [6] | Potency [17] | Potency [7] | Potency [8] | max response [4] 4.45% and 3.57%

CCCCCCOc1ccccc1C(N)=O
inactive: Potency [5] | Potency [11] | Potency [12] | Potency [13] | Potency [14] | Potency [15] | Potency [16] | Potency [6] | Potency [17] | Potency [7] | Potency [8] | max response [9] -20.5% | max response [4] 0.591% | max response [10] -8.29% | Potency [2]

CN1[C@@H](CC(=O)c2ccccc2)CCC[C@H]1C[C@H](O)c1ccccc1
active: Potency [11] 11.2 µM | Potency [15] 7.08 µM | Potency [7] 14.1 µM | Potency [8] 5.36 µM
inactive: max response [4] -11.5%

O=C(O)/C=C\C(=O)O
inactive: Potency [2]

CC1(C)C[C@@H]1C(=O)N/C(=C\CCCCSC[C@H](N)C(=O)O)C(=O)O
inactive: Potency [5] | Potency [11] | Potency [12] | Potency [13] | Potency [14] | Potency [15] | Potency [16] | Potency [6] | Potency [17] | Potency [7] | Potency [8] | max response [4] 4.27% and -2.38%

O=C1CN(/N=C/c2ccc(-c3ccc([N+](=O)[O-])cc3)o2)C(=O)N1
inactive: Potency [11] | Potency [12] | Potency [13] | Potency [16] | Potency [6] | Potency [17] | Potency [7] | Potency [8]

C=CC(N)CCC(=O)O (configuration not stated)
inactive: Potency [5] | Potency [11] | Potency [12] | Potency [13] | Potency [14] | Potency [15] | Potency [16] | Potency [6] | Potency [17] | Potency [7] | Potency [8] | max response [4] 3.37%
